Data on 14 molecules can be found in PubChem BioAssay (NCATS).

Inconclusive results are not listed. Values without a mark were called inactive. Active and inactive are the calls of the source. The call rests on the fitted dose curve; in most records, active means well fitted curve in the direction sought with a large enough effect; inconclusive means small, poorly fitted or top-dose-only effect, or another doubt; inactive means no such curve, though single readings can be large; an effect the other way counts as inactive or inconclusive.

Assay [1] is described as follows: Quantitative High-Throughput drug screen in 47 multiple myeloma cell lines against the NCATS MIPE library collection: KMS26_JCRB cell viability assay (AID 1918975). Further: nearly all actives have a fitted effect of over 45% in size. Further: potency means the concentration at half of the fitted maximal effect. The procedure, abridged:
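qHTS of the MIPE 4.0 collection: 500 myeloma cells/well, 48 h drug exposure at 37C in 5% CO2, then CellTiter-Glo for 5 min at room temperature before luminescence reading.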

A short description of assay [2]: Quantitative High-Throughput drug screen in 47 multiple myeloma cell lines against the NCATS MIPE library collection: MMM1_PLB cell viability assay (AID 1918976). Further: potency means the concentration at half of the fitted maximal effect; nearly all actives have a fitted effect of over 35% in size. The gist of the method:
(§1)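 ATP-based CellTiter-Glo luminescence after 48 h drug exposure (37 °C, 5% CO2) of 500 myeloma cells per well. DMSO-only wells set 100% viability, media-only wells 0%; MIPE 4.0 library added by pin tool.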

The nature of assay [3]: Quantitative High-Throughput drug screen in 47 multiple myeloma cell lines against the NCATS MIPE library collection: MOLP8_DSMZ cell viability assay (AID 1918977). Further: nearly all actives have a fitted effect of over 45% in size. Further: potency means the concentration at half of the fitted maximal effect. The procedure, abridged: as §1
Assay [4] can be described thus: Quantitative High-Throughput drug screen in 47 multiple myeloma cell lines against the NCATS MIPE library collection: OCIMY1_PLB cell viability assay (AID 1918979). Further: nearly all actives have a fitted effect of over 35% in size. Further: potency means the concentration at half of the fitted maximal effect. The gist of the method: as §1
Assay [5] is described as follows: Quantitative High-Throughput drug screen in 47 multiple myeloma cell lines against the NCATS MIPE library collection: MM1S_ATCC cell viability assay (AID 1918980). Further: nearly all actives have a fitted effect of over 45% in size. Further: potency means the concentration at half of the fitted maximal effect. The gist of the method: as §1
The nature of assay [6]: Quantitative High-Throughput drug screen in 47 multiple myeloma cell lines against the NCATS MIPE library collection: MM1R_ATCC cell viability assay (AID 1918981). Further: nearly all actives have a fitted effect of over 35% in size. Further: potency means the concentration at half of the fitted maximal effect. The gist of the method:
as §1

The nature of assay [7]: Quantitative High-Throughput drug screen in 47 multiple myeloma cell lines against the NCATS MIPE library collection: KMS28PE_JCRB cell viability assay (AID 1918983). Further: nearly all actives have a fitted effect of over 35% in size. Further: potency means the concentration at half of the fitted maximal effect. The gist of the method:
as §1

The nature of assay [8]: Quantitative High-Throughput drug screen in 47 multiple myeloma cell lines against the NCATS MIPE library collection: KMS34_JCRB cell viability assay (AID 1918985). Further: nearly all actives have a fitted effect of over 40% in size. Further: potency means the concentration at half of the fitted maximal effect. The procedure, abridged: as §1
The nature of assay [9]: Quantitative High-Throughput drug screen in 47 multiple myeloma cell lines against the NCATS MIPE library collection: OCIMY7_PLB cell viability assay (AID 1918987). Further: nearly all actives have a fitted effect of over 65% in size. Further: potency means the concentration at half of the fitted maximal effect. The gist of the method:
as §1

Assay [10] in a line: Quantitative High-Throughput drug screen in 47 multiple myeloma cell lines against the NCATS MIPE library collection: OCIMY5_PLB cell viability assay (AID 1918988). Further: nearly all actives have a fitted effect of over 65% in size. Further: potency means the concentration at half of the fitted maximal effect. The procedure, abridged:
as §1

Assay [11] is described as follows: Quantitative High-Throughput drug screen in 47 multiple myeloma cell lines against the NCATS MIPE library collection: U266_ATCC cell viability assay (AID 1919864). The procedure, abridged: as §1
A short description of assay [12]: Quantitative High-Throughput drug screen in 47 multiple myeloma cell lines against the NCATS MIPE library collection: XG6_PLB cell viability assay (AID 1919865). Further: nearly all actives have a fitted effect of over 40% in size. Further: potency means the concentration at half of the fitted maximal effect. The gist of the method:
as §1

Assay [13] in a line: Quantitative High-Throughput drug screen in 47 multiple myeloma cell lines against the NCATS MIPE library collection: LP1_DSMZ cell viability assay (AID 1918982). Further: nearly all actives have a fitted effect of over 35% in size. Further: potency means the concentration at half of the fitted maximal effect. The procedure, abridged:
as §1

A short description of assay [14]: Quantitative High-Throughput drug screen in 47 multiple myeloma cell lines against the NCATS MIPE library collection: KMS20_JCRB cell viability assay (AID 1918973). Further: nearly all actives have a fitted effect of over 45% in size. Further: potency means the concentration at half of the fitted maximal effect. The procedure, abridged:
(§2)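 Luminescent ATP measurement with CellTiter-Glo gives viability, scaled between DMSO-only wells (100%) and media-only wells (0%). Cells, 500 per well, faced library compounds for 48 hours at 37C.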

Assay [15] is described as follows: Quantitative High-Throughput drug screen in 47 multiple myeloma cell lines against the NCATS MIPE library collection: OPM1_PLB cell viability assay (AID 1918989). Further: nearly all actives have a fitted effect of over 40% in size. Further: potency means the concentration at half of the fitted maximal effect. The gist of the method: as §1
The nature of assay [16]: Quantitative High-Throughput drug screen in 47 multiple myeloma cell lines against the NCATS MIPE library collection: NCIH929_DSMZ cell viability assay (AID 1918978). Further: nearly all actives have a fitted effect of over 35% in size. Further: potency means the concentration at half of the fitted maximal effect. The procedure, abridged:
as §1

Assay [17] is described as follows: Quantitative High-Throughput drug screen in 47 multiple myeloma cell lines against the NCATS MIPE library collection: L363_DSMZ cell viability assay (AID 1918984). Further: nearly all actives have a fitted effect of over 40% in size. Further: potency means the concentration at half of the fitted maximal effect. The procedure, abridged: as §1
Assay [18] in a line: Quantitative High-Throughput drug screen in 47 multiple myeloma cell lines against the NCATS MIPE library collection: SKMM1_PLB cell viability assay (AID 1919863). Further: nearly all actives have a fitted effect of over 35% in size. Further: potency means the concentration at half of the fitted maximal effect. The settings on record: SKMM1 myeloma viability, CellTiter-Glo ATP, 48 h; viability: hits give low values. The procedure, abridged: as §1
A general note: ATP-based viability assays read luminescence as a measure of living cells.

Assay [19] is described as follows: Quantitative High-Throughput drug screen in 47 multiple myeloma cell lines against the NCATS MIPE library collection: KMS21BM_JCRB cell viability assay (AID 1918974). Further: potency means the concentration at half of the fitted maximal effect. To be noted: ATP luminescence, 48 h; viability: at 45.8 µM (top of the series). The procedure, abridged:
as §2

A short description of assay [20]: Quantitative High-Throughput drug screen in 47 multiple myeloma cell lines against the NCATS MIPE library collection: KMS12PE_JCRB cell viability assay (AID 1918972). Further: nearly all actives have a fitted effect of over 30% in size. The gist of the method:
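CellTiter-Glo ATP luminescence gave viability after 48 h compound treatment at 37C of 500 multiple myeloma cells per well. Normalisation used DMSO-only wells as 100% and media-only wells as 0% viability; primary qHTS of approved and investigational drugs.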

For orientation: viability means a read-out of living cells in per cent, often relative to untreated cells.

On to `C=CCON=C(C[C@H]1O[C@@H]2O[C@]3(C)CC[C@@H]4[C@H](C)CC[C@@H]([C@H]1C)[C@@]24OO3)[C@H]1O[C@@H]2O[C@]3(C)CC[C@H]4[C@H](C)CC[C@@H]([C@@H]1C)[C@@]24OO3`, for which the Potency was 264 nM (active) in [1]; 187 nM (active) in assay [2]; 235 nM (active) in assay [3]; 187 nM (active) in [4]; 526 nM (active) in assay [5]; 296 nM (active) in [6]. Also, the Potency in assay [7] was 264 nM (active); in assay [8] it was 264 nM (active); in [9] it was 105 nM (active); in [10], 187 nM (active); in assay [11] it was 332 nM (active); in [12], 264 nM (active).

As to `O=C(Oc1ccc([N+](=O)[O-])cc1)N1CCC(C(O)(c2ccc3c(c2)OCO3)c2ccc3c(c2)OCO3)CC1`, the Potency entry in assay [1], in assay [3], in assay [4], in assay [6], in assay [13] and in assay [7] was “inactive” throughout. Also, the Potency entry in [8] and in [10] was “inactive” throughout. For the same molecule, the Potency in assay [12] was 16600 nM (active).

Consider `CC=C(C)C(=O)N[C@@H](c1ccccc1)[C@@H](O)C(=O)O[C@H]1C[C@@]2(O)[C@@H](OC(=O)c3ccccc3)[C@@H]3[C@]4(OC(C)=O)CO[C@@H]4C[C@H](O)[C@@]3(C)C(=O)[C@H](OC(C)=O)C(=C1C)C2(C)C`, for which the Potency result in assay [14], in assay [1], in assay [3], in [5], in assay [6] and in assay [13] was “inactive” each time. For the same molecule, the Potency entry in assay [7], in [8], in assay [10] and in assay [12] was “inactive” in each case.

Turning to `COC1=CC(C)=C[C@@H](C)[C@@H](O)[C@@H](C)CC(C)=CC=C[C@H](OC)[C@H]([C@@H](C)[C@@H](O)[C@H](C)[C@@]2(O)C[C@@H](O)[C@H](C)[C@@H](C(C)C)O2)OC1=O`, the Potency was 3.3 nM (active) in [1]; 10500 nM (active) in assay [2]; 4.2 nM (active) in assay [3]; 3.7 nM (active) in [4]; 1480 nM (active) in [5]; 1660 nM (active) in [6]. In addition, the Potency in assay [13] is 2.1 nM (active); in assay [7], 14800 nM (active); in [8] it was 3 nM (active); in assay [15] it was 23.5 nM (active); in assay [12], 1 nM (active).

Turning to `CO[C@H]1CCC(O[C@H]2C[C@H]([C@]3(C)CC[C@]4(C[C@H](O)[C@@H](C)[C@@H]([C@@H](C)C=C(C)C(=O)[C@H](C)C[C@H](C)C(=O)O)O4)O3)O[C@]3(O[C@@H]([C@H]4O[C@@](O)(CO)[C@H](C)C[C@H]4C)C[C@H]3C)[C@H]2C)O[C@H]1C` (some centres not stated), the Potency is 235 nM (active) in assay [14]; 372 nM (active) in assay [1]; 1660 nM (active) in assay [2]; 296 nM (active) in assay [3]; 833 nM (active) in assay [16]; 5260 nM (active) in [4]. The Potency in assay [5] is 296 nM (active); in [6], 1050 nM (active); in assay [13], 833 nM (active); in assay [7], 3720 nM (active); in assay [17], 148 nM (active); in [8], 1180 nM (active). In addition, the Potency in assay [9] is 935 nM (active); in assay [10] it was 132 nM (active); in assay [18], 1180 nM (active); in assay [11], 296 nM (active); in assay [12], 418 nM (active).

`COc1ccc(N(C(=O)Oc2c(C)cccc2C)c2ccnc(Nc3ccc(N4CCN(C)CC4)cc3)n2)c(OC)c1`: the Potency was 235 nM (active) in assay [19]; 1480 nM (active) in [1]; 3720 nM (active) in [2]; 3720 nM (active) in assay [3]; 4690 nM (active) in assay [5]; 2350 nM (active) in assay [6]. Further, the Potency is 18700 nM (active) in assay [7]; 1050 nM (active) in assay [8]; 1180 nM (active) in assay [10]; 20900 nM (active) in assay [15]; 332 nM (active) in [12]. Further, the Potency entry in assay [4] is “inactive”.

On to `CC(C)(C)c1cc(C=C(C#N)C#N)cc(Br)c1O`, for which the Potency in [16] is 16600 nM (active); in assay [6], 23500 nM (active); in assay [13], 23500 nM (active); in assay [7], 23500 nM (active); in assay [9], 4690 nM (active); in [15], 9350 nM (active). Moreover, the Potency was 26400 nM (active) in assay [11] and 14800 nM (active) in [12].

Regarding `O=C1CCC[C@@H]2[C@H]3CCCN4CCC[C@@H](CN12)[C@@H]34`, the Potency entry in [1], in assay [15] and in assay [12] was “inactive” throughout.

With `CCC(=O)OC1CCC2C3CCC4=CC(=O)CC[C@@]4(C)C3CC[C@]12C` (some centres not stated), the Potency result in [1], in [3], in assay [4], in assay [6], in assay [13] and in [7] was “inactive” in each case. The Potency result in [17], in [8] and in [15] was “inactive” in each case. Also, in assay [9], the Potency was 16600 nM (active).

In the case of `CC(=O)Nc1ccc(OC[C@](C)(O)C(=O)Nc2ccc([N+](=O)[O-])c(C(F)(F)F)c2)cc1`, the Potency entry in assay [1] and in [15] was “inactive” each time. In addition, in assay [9], the Potency was 10500 nM (active).

Turning to `C[C@]12CC[C@H](O)CC1=CC[C@H]1[C@H]3CCC(=O)[C@@]3(C)CC[C@@H]12`, the Potency is 11800 nM (active) in assay [19] and 4690 nM (active) in assay [2]. Besides, the Potency entry in [3], in [16], in assay [4], in assay [6], in assay [13] and in [7] was “inactive” throughout. Also, the Potency result in assay [8] is “inactive”. For the same molecule, the viability in assay [18] was 106%.

Regarding `CCOC(=O)c1c(C(C#N)=CN)c2ccc(Cl)c(Cl)c2n1C`, the Potency entry in assay [20], in [4] and in assay [12] was “inactive” throughout. For the same molecule, in assay [5], the Potency is 23500 nM (active).

On to `CC(=Cc1csc(C)n1)[C@@H]1C[C@H]2O[C@@H]2CCC[C@H](C)[C@@H](O)[C@@H](C)C(=O)C(C)(C)[C@@H](O)CC(=O)O1`, for which the Potency result in assay [1], in [16], in assay [4], in assay [5], in assay [6] and in [13] was “inactive” in each case. Moreover, the Potency entry in assay [7], in assay [8], in assay [9], in assay [10] and in assay [12] was “inactive” each time. In addition, in assay [18], the viability is 81.4%.

As to `Cc1c(N)nc([C@H](CC(N)=O)NC[C@@H](N)C(N)=O)nc1C(=O)N[C@H](C(=O)N[C@@H](C)[C@H](O)[C@@H](C)C(=O)N[C@@H](C(=O)NCCc1nc(-c2nc(C(=O)NCCC[S+](C)C)cs2)cs1)[C@@H](C)O)C(O[C@H]1O[C@H](CO)[C@H](O)[C@@H](O)[C@@H]1O[C@H]1O[C@H](CO)[C@@H](O)[C@H](OC(N)=O)[C@H]1O)c1cnc[nH]1` (some centres not stated), the Potency in assay [4] was 13200 nM (active); in assay [5], 20900 nM (active); in assay [8], 264 nM (active); in [12], 590 nM (active). Besides, the Potency entry in assay [13] and in assay [7] was “inactive” throughout.
